VACV mCherry inh: qHTS for Stage-Specific Inhibitors of Vaccinia Orthopoxvirus: mCherry Reporter Primary qHTS. Vaccinia virus mCherry reporter infection, fluorescence. Potency, µM (highest dose often 36.5 µM), without a hit: at the highest dose activity change, negative = inhibition, actives largely listed as inhibitors. 310,000 tested, 0.63% active; calls by dose curve; tested in A549 cells; note: potency is the fitted concentration of half-maximal effect; % is set by controls: 0 for no effect and ±100 for the full control effect; nearly all actives have a fitted effect of over 35% in size
LASV entry inh: qHTS for Inhibitors of binding or entry into cells for Lassa Virus; Lassa virus pseudotype entry inhibition, cell reporter; Potency, µM (highest dose often 37.9 µM), for the others: at the highest dose activity change, negative = inhibition, actives largely listed as inhibitors; 300,000 tested, 1.2% active; AID 540256, 2011; calls by dose curve; tested in HEK293 cells; note: potency is the fitted concentration of half-maximal effect; % is set by controls: 0 for no effect and ±100 for the full control effect; nearly all actives have a fitted effect of over 50% in size
CHX counter: Cycloheximide Counterscreen for Small Molecule Inhibitors of Shiga Toxin; max response, %; AID 2314, 2010; cell reporter, cycloheximide protein synthesis inhibition counterscreen; 300,000 tested, 12% active; in the data active = max response mostly above about 13%, no sharp cut-off; inactive = mostly below about 14%; note: read at 38.3 µM for the half of the compounds with a filed dose; 0% is about no effect
Shiga inhibitor: A qHTS for Small Molecule Inhibitors of Shiga Toxin | 290,000 tested, 9.2% active | Vero cells, Shiga toxin protein synthesis inhibition reporter | inhibition, % at 38.7 µM; in the data active = inhibition mostly above about 28%, no sharp cut-off; inactive = mostly below about 43%; note: 0% is about no effect
VACV Venus inh: qHTS for Stage-Specific Inhibitors of Vaccinia Orthopoxvirus: Venus Reporter Primary qHTS. AID 720580, 2013. Vaccinia virus Venus reporter expression, fluorescence. Potency, µM (series often up to 36.5 µM), for inactives: at the highest dose activity change, negative = inhibition, usual class: inhibitors. 330,000 tested, 0.46% active; calls by dose curve; tested in A549 cells; note: potency is the fitted concentration of half-maximal effect; % is set by controls: 0 for no effect and ±100 for the full control effect; nearly all actives have a fitted effect of over 30% in size
MARV entry inh: qHTS for inhibitors of binding or entry into cells for Marburg Virus. Potency, µM (top dose mostly 37.8 µM), inactives show at the top dose activity change, negative = inhibition, most hits filed as inhibitors. 300,000 tested, 1.8% active. Marburg virus pseudotyped entry inhibition, cell reporter; calls by dose curve; tested in HEK293 cells; note: potency is the fitted concentration of half-maximal effect; % is set by controls: 0 for no effect and ±100 for the full control effect
* hit, by the source's call; i = inactive; ? = inconclusive; . = no result shown; [ ] = remark or other dose. The entries come from a sample that favours hits as a whole.

SMILES | VACV mCherry inh | LASV entry inh | CHX counter | Shiga inhibitor | VACV Venus inh | MARV entry inh
CC1CCC(C(C)C)C(OC(=O)COC(=O)c2cc(O)ccc2N)C1 (stereo not given) | -21% | ? | 24* | 57* | ? | ?
COc1ccc(-c2csc(N3C(=N)SCC3=O)n2)cc1 | -9% | -21% | 49* | 163* | -4% | -20%
CC1Nc2ncnc(N3CCN(c4ccccc4)CC3)c2N(Cc2ccc(Br)cc2)C1=O (stereo not given) | 7.1µM* | . | . | . | ? | .
COc1ccc(C2=Nc3cccc4cccc(c34)N2)cc1 | -8% | 7% | 5 | 19 | 1% | 21%
COc1ccc(NC(=S)NCc2cccs2)cc1 | 0% | 29% | 19* | 47* | 3% | 19%[46.1 µM]
O=C(NCC(=O)N1CCN(c2cccc(Cl)c2)CC1)c1ccc(Br)o1 | -1% | -1% | . | . | -11% | ?
CCn1c(SCc2nc3ccccc3c(=O)[nH]2)nc2ccccc2c1=O | . | ? | 2 | 13 | -8% | ?
CC1(C)NC(=O)N(CCOCCOc2cccc(Oc3ccccc3)c2)C1=O | . | ? | 8 | -26 | . | -3%
O=C(NCCc1ccccc1)c1cc(-c2ccccc2)c(N2CCOCC2)s1 | 13% | . | . | . | -9% | .
Cc1cc(NC(=O)C2COc3ccccc3O2)no1 (stereo not given) | i | 6% | 37* | 61* | -2% | 11%
COc1ccc2c(c1OC)C(=O)OC2Nc1nc2ccccc2s1 (stereo not given) | -13% | 14% | 8 | 12 | -8% | -1%
CC(=O)c1ccc(N=Nc2ccc(C)cc2)cc1 | ? | ? | 22* | 41* | -9% | ?
COc1cc(NC(=O)c2ccccc2-n2cnnn2)cc(OC)c1 | i | 6% | . | . | -5% | ?
CNC(=O)c1cccnc1Nc1cccc(C(F)(F)F)c1 | ? | 1% | 27* | 11 | ? | 31%
Cc1cc(C)c2oc(-c3ccc(C)c(NC(=O)/C=C/c4ccco4)c3)nc2c1 | -8% | 25%[46.1 µM] | . | . | -5% | 5%[46.1 µM]
COc1ccc(OCC(=O)Nc2nc3ccc(NC(C)=O)cc3s2)cc1 | . | . | 1 | 28 | . | .
S=C(Nc1ccc(Oc2ccc(NC(=S)NC3CCCCC3)cc2)cc1)NC1CCCCC1 | -20% | ? | 4 | 37 | -15% | ?
COC(=O)CSc1nc(C)cc(C(F)(F)F)c1C#N | . | 9% | -3 | -11 | -18% | -10%[46.1 µM]
Oc1ccccc1/C=N/Nc1ncc(Br)cn1 | ? | -5% | 66* | 74* | ? | -24%
COc1cc(OC)cc(-c2nc3cc(C)ccc3o2)c1 | . | ? | 58* | 104* | . | ?
OC(COc1ccccc1)CN1CCCC1 (stereo not given) | . | . | -8 | -6 | . | .
CCS(=O)(=O)N1Cc2ccccc2CC1C(=O)Nc1ccc(F)c(F)c1 (stereo not given) | -13% | -2%[46.1 µM] | 37* | 82* | -1% | -3%[46.1 µM]
COc1ccc(NC(=O)CCCSc2nc(-c3ccco3)cc(C(F)(F)F)n2)cc1 | -14% | -3%[46.1 µM] | . | . | -6% | 0%[46.1 µM]
Cc1cccc(Cn2c(COc3ccccc3)nc3ccccc32)c1 | 6% | -1%[46.1 µM] | . | . | -2% | ?
Cc1ccsc1/C=N/N1CCN(Cc2ccccc2)CC1 | 1% | ? | 24* | 38* | 0% | ?
SMILES | VACV mCherry inh | LASV entry inh | CHX counter | Shiga inhibitor | VACV Venus inh | MARV entry inh
Cc1ccc(NC(=O)c2ccc(S(=O)(=O)N3CCOCC3)cc2)cc1 | 29% | ? | 29* | 42 | -12% | 9%[46.1 µM]
CC1(C)Cc2c(sc(NC(=O)Nc3ccccc3)c2C(N)=O)CO1 | . | . | 33* | 72 | . | .
CCC(=NCCCn1ccnc1)c1c(O)n(-c2ccccc2)c(=O)[nH]c1=O | -5% | 22%[46.1 µM] | -1 | -7 | -8% | 14%[46.1 µM]
CCS(=O)(=O)Nc1ccc(C2=NN(C(=O)c3ccco3)C(c3cccc(F)c3)C2)cc1 (stereo not given) | -29% | . | -1 | 15 | ? | .
CCC(=Nc1ccccc1OC)C1=C(O)CC(c2ccccc2)CC1=O (stereo not given) | i | -4%[46.1 µM] | -10 | 21 | -8% | 5%[46.1 µM]
CC(=O)c1ccc(OC(=O)c2cccs2)cc1 | . | 9% | -2 | -13 | . | -5%
CCCc1ccc2oc(C(=O)N3CCC[C@H]3CO)c(C)c2c1 | . | . | 41* | 29* | . | .
CCn1c(=O)sc2cc(NC(=O)c3cccc(OC)c3)ccc21 | -2% | -5%[46.1 µM] | . | . | 0% | 8%[46.1 µM]
c1ccc2nc(N3CCOCC3)cnc2c1 | -2%[1.46 µM] | -1% | 17* | 18 | -22% | -1%
Nc1cccc(C(=O)Nc2ccc3nc(-c4cccnc4)[nH]c3c2)c1 | -16% | -9% | -3 | -5 | -12% | ?
Cc1nn2cc(-c3ccc(Cl)cc3)nc2s1 | . | ? | 59* | 112* | . | ?
CCn1c(SCC(=O)Nc2ccc(C(C)=O)cc2)nc2nc3c(cc2c1=O)COC(C)(C)C3 | . | . | 32* | 122* | . | .
O=C(Nc1cnccn1)c1ccncc1 | . | 9% | 1 | -2 | . | 3%
Cc1ccc(NC(=O)CCc2ccc(C)o2)c(Br)c1 | i | 17% | 29* | 31* | -19% | -5%
Cc1ccc(N/N=C/c2c(O)n(-c3ccccc3)c(=O)[nH]c2=O)cc1 | -20% | ? | 22* | 42 | -7% | ?
O=C(NC1CC(=O)c2sccc21)c1ccc(Cl)cc1Cl (stereo not given) | -32% | 7%[46.1 µM] | 32* | 33 | 3% | 13%[46.1 µM]
CCCn1cc(SCC(=O)NCC2CCCO2)c2ccccc21 (stereo not given) | i | . | 25* | 42* | -8% | .
COc1ccc(-c2csc(N3C(=O)CNC3=S)n2)cc1 | -6% | ? | 93* | 140* | -9% | ?
COc1cccc(/C=N/Nc2ccc([N+](=O)[O-])cc2)c1O | ? | 10% | 33* | 76* | -30% | ?
Cc1ccsc1/C=N\NC(=O)c1n[nH]c2c1CCC2 | ? | 6.3µM* | 11* | 3 | ? | 2.8µM*
O=C(Nc1cccc(F)c1)c1ccc(-c2ccccc2C(F)(F)F)o1 | . | 15% | 31* | 50* | . | ?
CC(CCc1ccco1)NC(=O)Nc1cccc(F)c1 (stereo not given) | . | ? | 21* | 16 | . | 0%
O=C(NCCCn1ccnc1)C(=O)NCc1ccccc1 | . | 3% | -2 | 2 | . | 5%
COc1ccc(OC)c(NC(=O)c2c(NCc3cccs3)sc3c2CCCCC3)c1 | -16% | -21%[46.1 µM] | . | . | -3% | .
CCOc1ccc2nc(SCC(=O)NCc3ccco3)sc2c1 | . | -2% | 18* | 45 | . | -2%
CC(C)(C)c1ccc(OCc2nnc(-c3ccccc3)o2)cc1 | -2% | 20%[46.1 µM] | . | . | 5% | ?
CN1CCCN(S(=O)(=O)c2ccccc2)c2nc3ccccc3nc21 | -17% | -22% | . | . | -10% | -2%
Cc1ccc(NC2=C(Cl)C(=O)OC2NC(=O)c2ccccc2)cc1 (stereo not given) | . | -3% | -6 | 11 | . | 1%
Cc1cnc(-n2ncc(C(=O)NCC(C)(C)N3CCOCC3)c2C(C)C)nc1-c1ccc(F)cc1 | -17% | . | . | . | -15% | .
